# DT40 TDP1 no CPT – qHTS for Inhibitors of human tyrosyl-DNA phosphodiesterase 1 (TDP1): qHTS in cells in absence of CPT | DT40 Tdp1-/- hTDP1 cells, no CPT, ATP luminescence, 48 h | Potency, µM (series often up to 46.2 µM), for the others: top-dose activity change, negative = growth inhibition, usual class: inhibitors | hit rate 15% among 420,000; also: potency is read from the fitted curve at half-maximal effect; nearly all actives have a fitted effect of over 55% in size
#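 DT40 Tdp1-/-;hTDP1 cells, no CPT (DMSO vehicle only), 400 cells/well; compounds pin-transferred; ≥48 hr, 37 °C; CellTiter-Glo 30 min RT dark, luminescence read.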
# IL1B secr inh – blocks inflammasome-driven IL-1 beta release; activity change, % at 57.5 µM; THP-1 LPS/ATP IL-1B secretion, AlphaLISA, 16 h; hits give low values; hit rate 4.7% among 360,000; in the data active = activity change below about -50%; inconclusive = mostly about -30% to -49%
#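 THP-1 cells pretreated 1 hr with compounds (up to 57.5 uM final), then stimulated with LPS (250 ng/mL final) plus ATP (1.25 mM final); secreted IL-1B measured by AlphaLISA after 16 hr, decreased signal indicating inhibition.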
# ALOX12 inh – blocks human arachidonate 12S-lipoxygenase; P18054; purified 12hLO, xylenol orange hydroperoxide absorbance; Potency, µM (top dose mostly 108 µM), for the others: at the highest dose activity change, negative = inhibition, hits mostly inhibitors; hit rate 1.1% among 580,000; AID 1671190; also: potency is read from the fitted curve at half-maximal effect
# Target sequence (P18054 whole entry, looked up): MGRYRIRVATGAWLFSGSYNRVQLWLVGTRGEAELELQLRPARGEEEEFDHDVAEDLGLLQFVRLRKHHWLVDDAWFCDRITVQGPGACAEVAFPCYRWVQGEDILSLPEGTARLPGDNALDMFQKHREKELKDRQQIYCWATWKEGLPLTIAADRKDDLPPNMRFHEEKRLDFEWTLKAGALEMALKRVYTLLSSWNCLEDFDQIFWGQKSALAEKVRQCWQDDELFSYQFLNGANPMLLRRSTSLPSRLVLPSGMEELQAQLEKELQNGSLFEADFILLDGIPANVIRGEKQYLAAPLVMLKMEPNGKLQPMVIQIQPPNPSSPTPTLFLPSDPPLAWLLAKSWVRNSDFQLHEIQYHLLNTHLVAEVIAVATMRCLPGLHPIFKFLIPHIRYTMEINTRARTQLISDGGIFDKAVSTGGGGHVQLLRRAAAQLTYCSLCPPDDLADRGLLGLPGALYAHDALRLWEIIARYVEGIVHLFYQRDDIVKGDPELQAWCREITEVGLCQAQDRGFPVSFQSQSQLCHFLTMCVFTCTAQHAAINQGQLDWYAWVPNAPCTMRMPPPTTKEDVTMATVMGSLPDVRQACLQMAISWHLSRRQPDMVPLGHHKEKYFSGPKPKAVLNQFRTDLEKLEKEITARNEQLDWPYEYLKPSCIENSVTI
#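 Hydroperoxide product was detected by ferrous iron/xylenol orange as the 573 to 405 nm absorbance ratio. Arachidonic acid at 40 uM (final) was turned over for 30 min at room temperature by 150 nM human 12hLO, pH 7.0 Hepes buffer, after 15 min compound preincubation.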
# HT1080NT lethal – kills 2HG-producing HT-1080-NT fibrosarcoma cells; HT-1080-NT fibrosarcoma viability, CellTiter-Glo ATP luminescence, 48 h; Potency, µM (doses to about 46.1 µM), without a hit: at the highest dose activity, negative = less viability, most hits filed as cytotoxic; hit rate 1.6% among 360,000;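 also: NT is the 2HG producing partner of a matched IDH1 knockdown line; potency is read from the fitted curve at half-maximal effect; 0% = DMSO-treated cells and -100% = media-only wells without cells; nearly all actives have a fitted effect of over 55% in size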
#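 HT-1080-NT; 750 cells/well; 5% FBS RPMI; 48 h compound, 37 degrees C; CellTiter-Glo luminescence; curve fitting and curve-class assignment.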
# DT40 TDP1 CPT – growth inhibition of DT40 Tdp1-/-;hTDP1 cells with camptothecin (screen for TDP1 inhibitors); hit rate 12% among 420,000; Potency, µM (top dose mostly 46.2 µM), for the others: at the top dose activity change, negative = growth inhibition, usual class: inhibitors; chicken DT40 Tdp1-/-;hTDP1 cells + 20 nM CPT, ATP luminescence, 48 h; AID 686979; also: potency is read from the fitted curve at half-maximal effect; nearly all actives have a fitted effect of over 55% in size
#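 Chicken DT40 Tdp1-/- cells stably complemented with human TDP1 were seeded at 400 cells/well in medium containing 20 nM camptothecin, exposed to pin-transferred compounds, and grown at 37 °C for at least 48 hr. Viability was read as ATP luminescence.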
# HT1080 IDH1KD tx – toxicity to HT-1080 IDH1 knockdown cells (counter line); HT-1080 IDH1 knockdown viability, ATP luminescence, 48 h; hit rate 2% among 360,000; Potency, µM (titrated, usually from 46.1 µM), inactives show top-dose activity, negative = toxicity, most hits filed as cytotoxic;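 also: potency is read from the fitted curve at half-maximal effect; 0% = DMSO wells and -100% = cell-free medium wells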
#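 Assay cells: HT-1080 with IDH1 knockdown, 750 per well, RPMI/5% FBS. Exposure: 48 h at 37 °C following 2 h pre-incubation. Read: CellTiter-Glo luminescence; fitted concentration-response, curve class assigned.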
# An asterisk follows results filed as active; ? = inconclusive; . = no result shown; [ ] = dose if it differs, or a comment. Only a selection was taken, and hits are over-represented in it overall. Unless noted, calls follow the shape of the dose curve; as a rule, active = well fitted curve in the direction sought with a large enough effect; inconclusive = small, poorly fitted or top-dose-only effect, or another doubt; inactive = no such curve, though single readings can be large; an effect the other way counts as inactive or inconclusive. Unless noted, % is scaled to controls: 0 for no effect and ±100 for the full control effect.
SMILES,DT40 TDP1 no CPT,IL1B secr inh,ALOX12 inh,HT1080NT lethal,DT40 TDP1 CPT,HT1080 IDH1KD tx
COc1ccc(Nc2nc(N3CCOCC3)nc(N3CCOCC3)n2)cc1Cl,21µM*,-58*,0%,20%,?,-10%
S=c1[nH]nc(-c2ccccn2)n1/N=C/c1cccc2ccccc12,0%,9,5.6µM*,13%,-1%,22%
O=C(c1cc(-c2ccccc2)nn1-c1ccccc1)N1CCN(S(=O)(=O)c2c(F)cccc2F)CC1,?,-9,-5%,2%,13µM*,0%
CCC(Cc1ccccc1)NC(=O)c1ccc2nc(N3CCOCC3)sc2c1 (stereo unspecified),13µM*,-11,11%,-1%,15µM*,-3%
COc1ccc(NC(=O)CN(C)C(=O)CCCSc2nc3ccccc3[nH]2)cc1,-17%,11,3%,-8%,-27%,-4%
COc1ccccc1CNC(=O)c1oc2ccccc2c1C,-12%,-13,1%,11%,-29%,3%
O=C(NC(=S)Nc1ccccc1)c1ccc(-c2ccccc2)cc1,18µM*,-7,-26%,9%,?,7%
O=C(Nc1cc(S(=O)(=O)N2CCCCC2)ccc1N1CCCCC1)C1CC1,16µM*,-3,-12%,26%,-93%,1%
C[C@H](C(=O)N1CCOCC1)C1CC[C@@]2(C)Cc3sc(-c4ccccc4)nc3[C@@H](C)[C@@H]2[C@H]1O (stereo partly specified),.,.,17%,.,.,.
CCC(C)C(CO)NCCCn1cnc2c(OCc3ccccc3)ncnc21 (stereo unspecified),-8%,-3,35%,-4%,3%,-1%
COC(=O)c1ccc(CN2CCCC(CNC(=O)Cc3ccc(OC)cc3)C2)cc1 (stereo unspecified),10%,17,1%,4%,-3%,-2%
CSc1ccccc1NC(=O)Cn1c([N+](=O)[O-])cnc1C,13%,38,4%,4%,20%,5%
CN(C)CCNC(=O)/C(=C/c1ccc(-c2cccc([N+](=O)[O-])c2)o1)NC(=O)c1ccccc1,?,?,-6%,?,?,?
O=c1c2ccccc2nc(/C=C/c2cccc3ccccc23)n1-c1ccc(F)cc1F,?,.,?,.,23µM*,.
Clc1ccc(/C=C\c2nccc3c2[nH]c2ccccc23)cc1,?,48,0%,21µM*,?,18µM*
Cc1cccc(OCC(=O)Nc2nc(-c3ccc(S(=O)(=O)N4CCOCC4)cc3)cs2)c1,.,.,-5%,.,.,.
COc1ccc(NC(C)C(=O)N(C)Cc2cccc(F)c2)c(OC)c1 (stereo unspecified),.,.,-9%,.,.,.
COc1ccc(NC(=O)CC2C(=O)N(c3cccc(OC)c3)C(=O)N2Cc2cccnc2)cc1 (stereo unspecified),?,.,-15%,.,?,.
COc1ccc(C2C=C(c3ccccc3)Nc3ncnn32)cc1 (stereo unspecified),?,-19,0%,16%,18µM*,10%
CCn1nc(-c2ccccc2)c(-c2ccccc2)c(C(=O)Nc2nc(C)c(C(C)=O)s2)c1=O,1.6µM*,.,-8%,.,1.6µM*,.
COc1ccc2c(c1)C(CC(C)=O)N(c1ccc(-c3cnc(OC)nc3)cc1)C(c1ccsc1)=C2 (stereo unspecified),?,13,-76%,0%,-15%,2%
CN(C(=O)c1ccc(NC(=O)Cc2ccc(NC(=O)C3CCN(C(=O)C4CCC4)CC3)cc2)cc1)C1CCCC1,-25%,7,-4%,-4%,-29%,-13%
CC(Nc1oc(/C=C/c2ccc(F)cc2)nc1C#N)c1ccccc1 (stereo unspecified),.,.,-3%,.,.,.
CC(CC(=O)Nc1cccc(Cl)c1)c1ccccc1 (stereo unspecified),?,-72*,?,-5%,?,-1%
Cc1ccccc1CN1CCc2nnc(C(C)NC(=O)c3cc(F)ccc3F)n2CC1 (stereo unspecified),0%,.,7%,.,17%,.
SMILES,DT40 TDP1 no CPT,IL1B secr inh,ALOX12 inh,HT1080NT lethal,DT40 TDP1 CPT,HT1080 IDH1KD tx
Cc1cccc(N=C2NN=C(c3ccccc3F)CS2)c1C,?,-4,-8%,5%,-27%,0%
COc1ccc2c(COC(=O)[C@@H]3CCCN3S(=O)(=O)c3ccc(Cl)cc3)cc(=O)oc2c1,-21%,10,?,5%,?,9%
Cc1ccc(C(O)c2ncc(-c3ccc(F)cc3)[nH]2)cc1F (stereo unspecified),?,8,-8%,-4%,?,-9%
Cc1ccnc(-n2c(C)cc(/C=N/NC(=O)COc3cccc4cccnc34)c2C)c1,-4%,-54*,246%,9%,5%,22%
Cc1cc(=O)oc2c(C)c(OCC(=O)N3CCN(C(=O)C4COc5ccccc5O4)CC3)ccc12 (stereo unspecified),16µM*,-6,-13%,-4%,?,-4%
O=C(Nc1cccc(Cl)c1)N1CCCC1,26µM*,-18,3%,15%,16µM*,6%
CCCOc1ccc(CSc2ncn[nH]2)cc1,5.8µM*,-22,11%,7%,4.6µM*,13%
c1ccc(-c2csc(=NC3CCCCC3)n2N=C2CCCC2)cc1,.,.,-19%,.,.,.
CC(C)(Oc1nn(Cc2cccc(Cl)c2)c2ccccc12)C(=O)NCc1cnccn1,.,.,7%[176 µM],.,.,.
CCn1nc(C)c(C(=O)Nc2cc(Oc3cc(C)cc(C)c3)cc([N+](=O)[O-])c2)c1C,21µM*,7,-12%,?,?,?
O=C(NCCN1C(=O)S/C(=C/c2cccnc2)C1=O)c1ccc(S(=O)(=O)N2CCCC2)cc1,?,26,?,-20%,-24%,-23%
CC1CCCCC1NC(=O)/C(C#N)=C/c1ccccc1F (stereo unspecified),-100%,-101*,-9%,?,-104%,18µM*
Cc1cccc(NC(=O)C(Cc2ccccc2)NS(=O)(=O)c2ccc3c(c2)c(=O)n(C)c(=O)n3C)c1 (stereo unspecified),?,.,-17%,.,?,.
CCC[C@H](N)C(=O)N1CCC2(CCC(=O)N(Cc3cnc(C)cn3)C2)CC1,.,.,4%,.,.,.
CC1(C)CC(=O)C(CS(=O)(=O)c2ccccc2)=C(Cl)C1,2.9µM*,-19,0%,-1%,5.2µM*,3%
CCOc1ccccc1NC(=O)c1ccc(NC(=O)C2CCCO2)cc1 (stereo unspecified),-15%,-24,0%,11%,-1%,0%
COCC(=O)N[C@@H]1CN(Cc2cnn(C(C)C)c2)C[C@H]1CO,.,.,47%,.,.,.
CC(C)OC(=O)CCCCCN1C(=O)CSC1=S,-9%,-56*,0%,8%,-4%,14%
Cc1cn(-c2cccnc2)c(C)c1CNC[C@H]1O[C@@H](n2cnc3c(N)ncnc32)[C@H](O)[C@@H]1O,9.2µM*,28,3%,5%,18µM*,0%
O=C1CC(Sc2nnc(-c3ccccc3O)o2)C(=O)N1c1ccccc1 (stereo unspecified),4.6µM*,9,-4%,?,4.6µM*,4.5µM*
Cc1oc2cc3oc(=O)c(CCC(=O)NCCCn4ccnc4)c(C)c3cc2c1C,23µM*,-52*,21%,-4%,?,-6%
O=C(CC1COCCN1)N1CCN(C(=O)c2ccco2)CC1 (stereo unspecified),.,.,22%,.,.,.
CC(C)(C)C(=O)OCc1ccc(C2=CC(=O)CC(C)(C)C2=O)cc1,?,21,-10%,-3%,-10%,-1%

# High-throughput results (PubChem BioAssay)
